Drawing on PubChem BioAssay (EPA / NIEHS), this text covers outcome and AC50 for 17 compounds.

SMILES strings stand for the structures. Calls of active or inactive are those of the source. Rule for the calls: active = hit-call score of the fitted dose curve at least 0.9, where 1 is the maximum; inactive = score below 0.9.

A short description of assay [1]: ATG_CRE_CIS: Attagene CIS-FACTORIAL HepG2 Assay for human cAMP Responsive Element (CRE) binding protein 3 (AID 2282926). The following applies: HepG2 CRE cis-reporter, Attagene multiplexed mRNA; actives raise or lower the signal. The gist of the method:
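Capillary electrophoresis of 6-FAM-labelled, HpaI-digested PCR products quantified reporter transcripts. These came from HepG2 transiently transfected with cis-element reporters and exposed to test chemicals for 24 hours, with DMSO defining baseline activity.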

Assay [2] has as its target CCAAT/enhancer-binding protein beta (Homo sapiens) (UniProt P17676). Nature of the assay: ATG_C_EBP_CIS: Attagene CIS-FACTORIAL HepG2 Assay for human CCAAT/Enhancer Binding Protein (C/EBP) beta (AID 2282927). The following applies: HepG2 Attagene cis-factorial transcription factor reporter; actives raise or lower the signal. The gist of the method:
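HepG2, transient MRTU transfection, 24 h treatment. RT-PCR plus CE fluorescence; DMSO negative control, bidirectional fit.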

Assay [3] is described as follows: ATG_CMV_CIS: Attagene CIS-FACTORIAL HepG2 Assay for human CMV (Internal Marker) (AID 2282928).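 Note: endpoint acts as a background internal control marker rather than a target.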 The following applies: HepG2 CMV promoter reporter, transcription factor profiling; actives raise or lower the signal. The method in brief: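 Bidirectional fits against DMSO are applied to reporter mRNA, read by RT-PCR with capillary electrophoresis, from HepG2 cells exposed 24 h. The endpoint serves as an internal CMV background marker within the cis-factorial reporter panel.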

Assay [4] is described as follows: ATG_DR4_LXR_CIS: Attagene CIS-FACTORIAL HepG2 Assay for human Liver X Receptor (LXR), DR4 submotif (AID 2282929). The following applies: HepG2 Attagene DR4 cis-reporter, mRNA transcription; actives raise or lower the signal. The gist of the method: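 HepG2, transient MRTU transfection, cis-element (DR4) promoter; 24 h compound exposure; total RNA → oligo(dT) RT → PCR → 6-FAM primer extension → HpaI cut → CE. Gain/loss vs DMSO, bidirectional fit.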

Assay [5] is described as follows: ATG_AP_2_CIS: Attagene CIS-FACTORIAL HepG2 Assay for human Activator Protein 2 (AP-2) (AID 2282932). The following applies: HepG2 AP-2 cis-reporter, Attagene transcription factor profiling; actives raise or lower the signal. The gist of the method: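 Read-out: fluorescent reporter mRNA via RT-PCR and capillary electrophoresis, 24 h post-dose in transiently transfected HepG2. Endogenous factors drive cis-promoter reporters; gain or loss of signal fitted bidirectionally against DMSO.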

Assay [6] can be described thus: ATG_BRE_CIS: Attagene CIS-FACTORIAL HepG2 Assay for human Bone Morphogenetic Protein (BMP) Response Element (BRE) (AID 2282933). The following applies: HepG2 BMP response element reporter, Attagene transcription factor profiling; actives raise or lower the signal. The method in brief:
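Endogenous transcription factor activity at a BMP response element was monitored in transfected HepG2 cells 24 h after dosing. Fluorescent RT-PCR products were resolved by capillary electrophoresis, and activity was fitted in both directions versus DMSO.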

The target in assay [7] is Transcription factor E2F1 (Homo sapiens) (UniProt Q01094). Nature of the assay: ATG_E2F_CIS: Attagene CIS-FACTORIAL HepG2 Assay for human E2F Transcription Factor 1 (AID 2282935). The following applies: HepG2 Attagene cis-reporter, E2F reporter RNA transcripts; actives raise or lower the signal. The gist of the method:
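Transient MRTU transfection of HepG2; 24 h compound exposure; RNA → oligo(dT) RT → PCR → FAM label → HpaI cut → CE fluorescence. Gain/loss of signal fit against DMSO.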

Assay [8] can be described thus: ATG_AP_1_CIS: Attagene CIS-FACTORIAL HepG2 Assay for human Activator Protein 1 (AP-1) (AID 2282931). The following applies: HepG2 Attagene cis-factorial AP-1 reporter mRNA; actives raise or lower the signal. The gist of the method:
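Transient MRTU transfection of HepG2 → 24 h chemical treatment → RNA isolation, RT-PCR, 6-FAM labelling, HpaI digest → capillary electrophoresis. Fit: bidirectional, DMSO negative control.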

Assay [9] has as its target Aryl hydrocarbon receptor (Homo sapiens) (UniProt P35869). Nature of the assay: ATG_Ahr_CIS: Attagene CIS-FACTORIAL HepG2 Assay for human Aryl Hydrocarbon Receptor (Ahr) (AID 2282930). The following applies: HepG2 AhR cis-factorial reporter transcription; actives raise or lower the signal. The gist of the method: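 Endogenous factor activity is tracked through cis-promoter reporter units transfected into HepG2 cells. Transcript levels at 24 h are read by fluorescent RT-PCR and capillary electrophoresis, with activity in either direction scored relative to DMSO.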

Assay [10] deals with Retinoic acid receptor alpha (Homo sapiens) (UniProt P10276). Put plainly: ATG_DR5_RAR_CIS: Attagene CIS-FACTORIAL HepG2 Assay for human Retinoic Acid Receptor Alpha (RARE), DR5 submotif (AID 2282934). The following applies: HepG2 Attagene cis-factorial RARE DR5 reporter, mRNA; actives raise or lower the signal. The method in brief:
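After 24 h of chemical exposure, transiently transfected HepG2 cells were lysed for total RNA; the DR5-regulated reporter transcript was quantified via RT-PCR and capillary electrophoresis, with activity fitted bidirectionally against DMSO.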

Sequence of Retinoic acid receptor alpha (Homo sapiens) (P10276 whole entry, looked up): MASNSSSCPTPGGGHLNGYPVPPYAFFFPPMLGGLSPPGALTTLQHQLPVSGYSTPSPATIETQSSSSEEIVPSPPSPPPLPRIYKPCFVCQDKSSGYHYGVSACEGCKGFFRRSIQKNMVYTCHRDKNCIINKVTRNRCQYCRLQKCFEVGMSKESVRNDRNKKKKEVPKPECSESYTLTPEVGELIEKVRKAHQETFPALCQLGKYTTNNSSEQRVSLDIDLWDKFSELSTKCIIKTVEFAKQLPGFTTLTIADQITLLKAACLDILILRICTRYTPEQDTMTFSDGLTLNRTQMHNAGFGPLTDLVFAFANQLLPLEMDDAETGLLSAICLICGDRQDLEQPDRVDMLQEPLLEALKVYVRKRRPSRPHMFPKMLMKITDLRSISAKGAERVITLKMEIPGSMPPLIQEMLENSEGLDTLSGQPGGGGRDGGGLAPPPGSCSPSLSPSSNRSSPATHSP
Sequence of CCAAT/enhancer-binding protein beta (Homo sapiens) (P17676 whole entry, looked up): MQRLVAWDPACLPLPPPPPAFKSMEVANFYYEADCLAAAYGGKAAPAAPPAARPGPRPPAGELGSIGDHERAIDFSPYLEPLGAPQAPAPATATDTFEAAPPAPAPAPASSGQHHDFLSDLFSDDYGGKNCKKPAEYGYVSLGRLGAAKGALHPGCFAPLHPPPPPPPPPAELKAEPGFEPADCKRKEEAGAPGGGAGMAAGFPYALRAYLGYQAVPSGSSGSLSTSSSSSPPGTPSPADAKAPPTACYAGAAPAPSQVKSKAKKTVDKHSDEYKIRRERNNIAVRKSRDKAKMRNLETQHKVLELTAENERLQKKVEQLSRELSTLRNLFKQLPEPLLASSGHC
Sequence of Aryl hydrocarbon receptor (Homo sapiens) (P35869 whole entry, looked up): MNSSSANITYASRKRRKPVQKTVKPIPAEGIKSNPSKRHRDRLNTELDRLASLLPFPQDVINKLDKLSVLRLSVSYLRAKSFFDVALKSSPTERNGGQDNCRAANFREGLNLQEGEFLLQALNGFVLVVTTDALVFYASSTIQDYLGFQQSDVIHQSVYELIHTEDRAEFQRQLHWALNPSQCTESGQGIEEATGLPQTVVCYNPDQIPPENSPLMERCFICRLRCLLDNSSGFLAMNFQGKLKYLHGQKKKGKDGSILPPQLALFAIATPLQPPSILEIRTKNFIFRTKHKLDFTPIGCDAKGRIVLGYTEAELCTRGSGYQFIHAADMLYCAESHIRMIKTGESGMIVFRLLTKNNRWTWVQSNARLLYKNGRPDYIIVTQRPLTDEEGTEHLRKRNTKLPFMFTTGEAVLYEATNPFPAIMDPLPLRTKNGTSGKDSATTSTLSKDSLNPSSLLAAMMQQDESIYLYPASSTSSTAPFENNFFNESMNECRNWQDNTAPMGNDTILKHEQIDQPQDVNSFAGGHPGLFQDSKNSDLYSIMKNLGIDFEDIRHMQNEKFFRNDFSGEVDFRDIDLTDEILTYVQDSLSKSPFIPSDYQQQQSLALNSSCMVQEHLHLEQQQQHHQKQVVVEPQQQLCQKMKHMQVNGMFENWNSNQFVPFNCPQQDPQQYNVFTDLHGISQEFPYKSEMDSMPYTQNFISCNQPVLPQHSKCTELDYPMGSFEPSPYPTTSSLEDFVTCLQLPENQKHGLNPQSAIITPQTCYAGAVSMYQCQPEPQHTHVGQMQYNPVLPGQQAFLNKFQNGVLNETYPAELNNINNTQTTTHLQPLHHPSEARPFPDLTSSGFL
Sequence of Transcription factor E2F1 (Homo sapiens) (Q01094 whole entry, looked up): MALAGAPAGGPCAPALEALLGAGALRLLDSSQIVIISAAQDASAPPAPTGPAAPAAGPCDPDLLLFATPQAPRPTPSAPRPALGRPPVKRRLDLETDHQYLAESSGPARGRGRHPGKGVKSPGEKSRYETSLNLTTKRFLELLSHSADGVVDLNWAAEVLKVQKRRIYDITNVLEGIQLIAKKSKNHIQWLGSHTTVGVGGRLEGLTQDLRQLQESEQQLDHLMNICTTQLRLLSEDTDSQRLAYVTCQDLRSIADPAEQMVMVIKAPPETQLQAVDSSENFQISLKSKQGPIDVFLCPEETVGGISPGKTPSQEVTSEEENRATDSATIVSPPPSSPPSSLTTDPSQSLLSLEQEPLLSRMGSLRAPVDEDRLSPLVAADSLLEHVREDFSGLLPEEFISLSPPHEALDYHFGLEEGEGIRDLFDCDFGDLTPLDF

Take `CCCCC(CC)COCCC#N` (centres undefined): the result in [1], in assay [2], in assay [3], in assay [4], in [5] and in assay [6] was inactive. Besides, the result in [7] was inactive.

`CC1=CCC2C(C1)C2(C)C` (centres undefined): the call in [1], in [2], in assay [3], in assay [4], in assay [8] and in [5] was inactive. Further, the compound was called inactive in assay [6] and in assay [7].

Regarding `CCCCCCCCCCC(CO)CCCCCCCC` (centres undefined), the call in assay [1], in assay [2], in [3], in [4], in assay [8] and in assay [5] was inactive. The outcome in assay [6] and in assay [7] was inactive.

Take `C=C(C)C(=O)OCCOC(=O)CC(C)=O`: the result in [1], in [2], in [3], in assay [4], in [8] and in assay [5] was inactive. In addition, the compound was called inactive in assay [6] and in assay [7].

In the case of `FC1(F)C(F)(F)C(F)(F)C2(F)C(F)(C1(F)F)C(F)(F)C(F)(F)C1(F)C(F)(F)C(F)(F)C(F)(F)C(F)(F)C12F` (centres undefined), the compound was called inactive in assay [1], in [2], in assay [3], in assay [4], in [9] and in assay [7].

With `NC(=O)NC1NC(=O)NC1=O` (centres undefined), the result in [1], in [2], in assay [3], in [4], in assay [5] and in assay [6] was inactive. Further, the compound was classed as inactive in assay [7].

For orientation: AC50 means the concentration at which the activity in the assay is half-maximal. On to `O=C(COc1ccc(Cl)cc1)N1CCN(Cc2ccc3c(c2)OCO3)CC1`, for which the outcome in assay [1], in assay [2], in assay [4], in assay [8], in assay [5] and in [7] was inactive. For the same compound, the AC50 is 24.9 µM (active) in assay [3] and 93.6 µM (active) in [6].

As to `C=CC(=O)NCOCC(C)C`, the result in assay [1], in assay [2], in [3], in [4], in [8] and in assay [5] was inactive. In addition, the compound was classed as inactive in [6] and in assay [7].

As to `COc1cc2ncnc(Nc3cccc(Cl)c3)c2cc1OC`, the call in assay [1], in assay [2], in [3], in assay [4], in assay [8] and in assay [7] was inactive. The concentration at half-maximal activity (AC50) in assay [5] is 5.09 µM (active).

In the case of `CCCc1c(OCCCOc2ccc(OCC(=O)O)cc2)ccc(C(C)=O)c1O`, the compound was called inactive in assay [1], in assay [2], in [4], in assay [8], in assay [5] and in assay [7]. Also, in [3], the concentration at half-maximal activity (AC50) is 64.1 µM (active).

With `COc1ccc(NC(=O)CC(C)=O)cc1`, the result in [1], in assay [2], in assay [3], in [4], in assay [8] and in assay [5] was inactive. For the same compound, the result in assay [6], in [10] and in assay [7] was inactive.

Consider `CCCC1CCC(=O)O1` (centres undefined), for which the outcome in assay [1], in assay [3], in assay [4], in assay [5], in [6] and in assay [7] was inactive. The half-maximal activity concentration (AC50) in assay [9] is 10.2 µM (active).

Take `CCCCCOC(=O)CCC`: the outcome in assay [1], in assay [3], in assay [4], in assay [9], in [8] and in [5] was inactive. The outcome in [6], in assay [10] and in [7] was inactive.

In the case of `O=C1OC2(c3cc(Br)c(O)c(Br)c3Oc3c2cc(Br)c(O)c3Br)c2c(Cl)c(Cl)c(Cl)c(Cl)c21`, the call in assay [1], in [3], in [4], in assay [8], in [5] and in assay [6] was inactive. In addition, the call in [7] was inactive. In addition, the AC50 in assay [9] was 15.1 µM (active).

In the case of `COc1c(Cl)c(Cl)c(Cl)c(Cl)c1Cl`, the compound was classed as inactive in [1], in assay [4], in assay [8], in assay [6] and in assay [7]. Besides, the AC50 in assay [3] is 27.7 µM (active).

For `CCN(CC)c1ccc2c(-c3ccccc3C(=O)O)c3ccc(=[N+](CC)CC)cc-3oc2c1`, the outcome in assay [1], in assay [3], in [9], in assay [8], in assay [5] and in assay [7] was inactive. Further, the AC50 is 130 µM (active) in assay [4] and 158 µM (active) in assay [6].

In the case of `CCCCOCCOCCSC#N`, the call in assay [1], in [3], in assay [4], in assay [8], in [5] and in assay [6] was inactive. The call in assay [10] and in assay [7] was inactive.
